Molecules are shown by their SMILES. Calls of active or inactive are those of the source. The calls were made as follows: active = hit-call score of the fitted dose curve at least 0.9, where 1 is the maximum; inactive = score below 0.9.

The values below come from PubChem BioAssay (EPA / NIEHS).

Test [1] has as its target Transcription factor E2F1 (Homo sapiens) (UniProt Q01094). The test can be described thus: ATG_E2F_CIS: Attagene CIS-FACTORIAL HepG2 Assay for human E2F Transcription Factor 1 (AID 2282935). The following applies: HepG2 Attagene cis-reporter, E2F reporter RNA transcripts; actives raise or lower the signal. The essentials:
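Transient MRTU transfection of HepG2; 24 h compound exposure; RNA → oligo(dT) RT → PCR → FAM label → HpaI cut → CE fluorescence. Gain/loss of signal fit against DMSO.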

Test [2] in a line: ATG_E_Box_CIS: Attagene CIS-FACTORIAL HepG2 Assay for human Enhancer Box (E-box) (AID 2282936). The following applies: HepG2 E-box cis-reporter transcription, actives raise or lower the signal. In a few lines:
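Transiently transfected HepG2, endogenous TF-driven reporters, 24 h dosing. Readout: RT-PCR plus capillary electrophoresis of fluorescent reporter fragments. Gain or loss of signal fitted bidirectionally against DMSO baseline.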

Test [3] can be described thus: ATG_EGR_CIS: Attagene CIS-FACTORIAL HepG2 Assay for human Early Growth Response 1 (EGR1) (AID 2282938). The following applies: HepG2 Attagene CIS-FACTORIAL EGR reporter mRNA; actives raise or lower the signal. In a few lines:
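Activity is taken as induction or loss of reporter mRNA versus DMSO, fitted bidirectionally. Transcripts from cis-regulated reporter units in transiently transfected HepG2 were measured after 24 h by RT-PCR with capillary electrophoresis.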

Test [4] can be described thus: ATG_M_19_CIS: Attagene CIS-FACTORIAL HepG2 Assay for M19 Transcription Factor (Internal Marker) (AID 2282939). The following applies: HepG2 Attagene CIS-FACTORIAL M19 internal marker reporter; actives raise or lower the signal. The essentials:
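Following a 24 h exposure, RNA from transfected HepG2 cells was reverse-transcribed, PCR-amplified with reporter-specific primers, end-labelled with 6-FAM and HpaI-digested before capillary separation. Values represent gain or loss versus DMSO.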

Test [5] can be described thus: ATG_ERE_CIS: Attagene CIS-FACTORIAL HepG2 Assay for Estrogen Response Element (ERE) (AID 2282940). The following applies: HepG2 ERE cis-reporter, Attagene RNA transcript; actives raise or lower the signal. The essentials: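 HepG2, transient cis-reporter units, 24 h exposure. RNA isolated, oligo(dT) RT, reporter-specific PCR, FAM extension, HpaI cut, CE detection. Gain/loss-of-signal vs DMSO.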

Test [6] is described as follows: ATG_Ets_CIS: Attagene CIS-FACTORIAL HepG2 Assay for human Erythroblast Transformation Specific (ETS) (AID 2282941). The following applies: HepG2 ETS cis-reporter transcription, actives raise or lower the signal. The essentials: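 RT-PCR/capillary electrophoresis fluorescence read-out of reporter mRNA; HepG2 transient multi-reporter transfection; 24 h compound exposure; gain or loss of signal fitted bidirectionally relative to DMSO.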

Test [7] deals with Hepatocyte nuclear factor 3-beta (Homo sapiens) (UniProt Q9Y261). The test can be described thus: ATG_FoxA2_CIS: Attagene CIS-FACTORIAL HepG2 Assay for human Forkhead box A2 (FOXA2) (AID 2282942). The following applies: HepG2 cis-reporter transcription factor activity, 24 h; actives raise or lower the signal. In a few lines: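 Reporter transcript induction is measured by fluorescence after capillary electrophoresis of RT-PCR products from HepG2 cells exposed 24 h. Cis-regulated reporter units report endogenous factor activity; curves fitted both directions against DMSO.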
Hepatocyte nuclear factor 3-beta (Homo sapiens), sequence (Q9Y261 whole entry, looked up): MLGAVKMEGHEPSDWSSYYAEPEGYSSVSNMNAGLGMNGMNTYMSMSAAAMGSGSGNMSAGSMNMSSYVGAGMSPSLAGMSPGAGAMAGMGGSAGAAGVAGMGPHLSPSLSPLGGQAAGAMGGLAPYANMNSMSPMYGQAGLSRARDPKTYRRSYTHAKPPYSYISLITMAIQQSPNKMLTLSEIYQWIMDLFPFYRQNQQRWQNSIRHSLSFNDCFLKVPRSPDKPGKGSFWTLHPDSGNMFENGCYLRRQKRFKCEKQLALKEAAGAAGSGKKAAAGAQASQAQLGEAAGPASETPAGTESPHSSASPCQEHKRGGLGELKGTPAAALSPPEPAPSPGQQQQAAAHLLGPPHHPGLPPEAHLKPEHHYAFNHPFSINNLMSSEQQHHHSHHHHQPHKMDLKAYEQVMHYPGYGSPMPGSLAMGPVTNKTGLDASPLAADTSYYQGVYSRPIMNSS

Test [8] is described as follows: ATG_FoxO_CIS: Attagene CIS-FACTORIAL HepG2 Assay for human Forkhead box O (FoxO) (AID 2282943). The following applies: HepG2 Attagene cis-reporter, FoxO element, mRNA; actives raise or lower the signal. In a few lines: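 Read-out: fluorescence of 6-FAM-labelled reporter cDNA fragments resolved by capillary electrophoresis. Transiently transfected HepG2 cells were dosed for 24 h; activity fitted in both directions relative to DMSO controls.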

Test [9] is described as follows: ATG_GATA_CIS: Attagene CIS-FACTORIAL HepG2 Assay for human GATA Binding Protein (AID 2282944). The following applies: HepG2 GATA cis-element reporter, Attagene multiplex mRNA; actives raise or lower the signal. In a few lines:
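DMSO serves as negative control and baseline for bidirectional fitting of reporter mRNA changes. HepG2 cells bearing transiently transfected cis-promoter reporters were exposed 24 h; transcripts detected via RT-PCR and capillary electrophoresis.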

Test [10] in a line: ATG_GLI_CIS: Attagene CIS-FACTORIAL HepG2 Assay for human Zinc Finger Protein GLI1 (AID 2282945). The following applies: HepG2, Attagene cis-factorial reporter mRNA, GLI element; actives raise or lower the signal. In a few lines: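 Transiently transfected HepG2 cells report endogenous transcription factor activity via cis-element-driven reporter units. After 24 h compound exposure, reporter mRNA was measured by RT-PCR with capillary electrophoresis; bidirectional fitting against DMSO baseline.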

Test [11] in a line: ATG_ISRE_CIS: Attagene CIS-FACTORIAL HepG2 Assay for human Interferon Regulatory Factor 1 (IRF1) binding to an Interferon-Stimulated Response Element (ISRE) (AID 2282948). The following applies: HepG2 ISRE cis-reporter (Attagene), mRNA transcription readout; actives raise or lower the signal. The essentials:
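Read-out: fluorescent RT-PCR products resolved by capillary electrophoresis, reporting endogenous transcription factor activity via ISRE-driven reporter mRNA in transfected HepG2 cells dosed for 24 h; gain or loss fitted relative to DMSO.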

Test [12] can be described thus: ATG_M_32_CIS: Attagene CIS-FACTORIAL HepG2 Assay for M32 Transcription Factor (Internal Marker) (AID 2282949).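 Also: background control marker of the multiplexed CIS panel rather than a real target.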 The following applies: HepG2 Attagene cis-factorial M32 reporter, mRNA; actives raise or lower the signal. The essentials: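 Using DMSO as baseline, bidirectional curve fits were applied to reporter mRNA signals. These came from transiently transfected HepG2 cells exposed for 24 h, with RNA analysed by RT-PCR, FAM primer extension, HpaI digestion and CE.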

The nature of test [13]: ATG_M_06_CIS: Attagene CIS-FACTORIAL HepG2 Assay for M06 Transcription Factor (Internal Marker) (AID 2282950). The following applies: HepG2 Attagene CIS-FACTORIAL M06 internal marker reporter; actives raise or lower the signal. In a few lines: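 Fluorescence-labelled RT-PCR products from cis-promoter reporter units, cut with HpaI and resolved by capillary electrophoresis, give the signal. Cells are human HepG2, dosed for 24 h. Serves as background control, fitted relative to DMSO.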

For test [14], the target named is Hypoxia-inducible factor 1-alpha (Homo sapiens) (UniProt Q16665). Kind of test: ATG_HIF1a_CIS: Attagene CIS-FACTORIAL HepG2 Assay for human Hypoxia Inducible Factor 1 (HIF1A) (AID 2282951). The following applies: HepG2 Attagene cis-factorial HIF1a reporter transcription; actives raise or lower the signal. In a few lines:
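Fluorescence intensity of capillary-separated, 6-FAM-labelled reporter amplicons gives mRNA induction in HepG2 cells carrying transfected cis-promoter reporter units; cells exposed 24 h, responses fitted up or down from DMSO.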

For test [15], the target named is Hepatocyte nuclear factor 6 (Homo sapiens) (UniProt Q9UBC0). Kind of test: ATG_HNF6_CIS: Attagene CIS-FACTORIAL HepG2 Assay for human Hepatocyte Nuclear Factor 6 (HNF6) (AID 2282952). The following applies: HepG2 Attagene cis-factorial HNF6 reporter transcription; actives raise or lower the signal. The essentials: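 First, HepG2 cells were transfected with the multiplexed cis reporter library and dosed with chemical for 24 h. Next, RNA was reverse-transcribed, PCR-amplified and fluorescently labelled. Finally, HpaI-digested fragments were read by capillary electrophoresis.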
Hepatocyte nuclear factor 6 (Homo sapiens), sequence (Q9UBC0 whole entry, looked up, the tested form may be a part): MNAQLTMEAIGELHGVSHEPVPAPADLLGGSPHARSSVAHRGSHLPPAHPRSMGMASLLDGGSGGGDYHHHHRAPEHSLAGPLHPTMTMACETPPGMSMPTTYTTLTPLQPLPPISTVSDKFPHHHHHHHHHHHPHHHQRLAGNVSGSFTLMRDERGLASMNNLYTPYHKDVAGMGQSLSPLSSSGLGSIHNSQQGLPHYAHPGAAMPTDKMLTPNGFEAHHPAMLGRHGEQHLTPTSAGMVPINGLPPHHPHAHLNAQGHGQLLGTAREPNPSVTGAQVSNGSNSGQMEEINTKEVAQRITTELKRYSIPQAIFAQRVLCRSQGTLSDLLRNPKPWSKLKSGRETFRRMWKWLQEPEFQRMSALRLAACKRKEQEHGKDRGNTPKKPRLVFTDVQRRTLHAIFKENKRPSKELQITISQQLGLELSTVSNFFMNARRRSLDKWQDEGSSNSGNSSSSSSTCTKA

Test [16] has as its target Heat shock factor protein 1 (Homo sapiens) (UniProt Q00613). Kind of test: ATG_HSE_CIS: Attagene CIS-FACTORIAL HepG2 Assay for human Heat Shock Transcription Factor 1 (HSE) (AID 2282953). The following applies: HepG2 HSE cis-reporter, Attagene RNA transcription; actives raise or lower the signal. In a few lines: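 After a 24 h incubation with test chemical, transfected HepG2 cells were harvested for RNA; reporter transcripts were measured by RT-PCR and capillary electrophoresis. Values reflect gain or loss of signal relative to DMSO.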

The target in test [17] is Bile acid receptor (Homo sapiens) (UniProt Q96RI1). The test can be described thus: ATG_IR1_CIS: Attagene CIS-FACTORIAL HepG2 Assay for human Nuclear Receptor Subfamily 1 Group H Member 4 (NR1H4), IR1 submotif (AID 2282946). The following applies: IR1 reporter transcription, actives raise or lower the signal. The essentials:
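Fluorescence of capillary-separated, HpaI-digested RT-PCR reporter products gave IR1-element mRNA induction in HepG2 cells 24 h after dosing. Endogenous transcription factors drove the cis-regulated reporters; activity was fitted bidirectionally against DMSO.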

A short description of test [18]: ATG_MRE_CIS: Attagene CIS-FACTORIAL HepG2 Assay for human Metal Responsive Element (MRE) (AID 2282954). The following applies: HepG2 MRE cis-reporter transcription, Attagene multiplex; actives raise or lower the signal. The essentials: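 RT-PCR/capillary electrophoresis readout of reporter mRNA, 24 h post-dosing, in HepG2 cells transfected with multiplexed cis-regulated reporter constructs. Gain or loss of signal fitted bidirectionally against DMSO baseline.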

Transcription factor E2F1 (Homo sapiens), sequence (Q01094 whole entry, looked up): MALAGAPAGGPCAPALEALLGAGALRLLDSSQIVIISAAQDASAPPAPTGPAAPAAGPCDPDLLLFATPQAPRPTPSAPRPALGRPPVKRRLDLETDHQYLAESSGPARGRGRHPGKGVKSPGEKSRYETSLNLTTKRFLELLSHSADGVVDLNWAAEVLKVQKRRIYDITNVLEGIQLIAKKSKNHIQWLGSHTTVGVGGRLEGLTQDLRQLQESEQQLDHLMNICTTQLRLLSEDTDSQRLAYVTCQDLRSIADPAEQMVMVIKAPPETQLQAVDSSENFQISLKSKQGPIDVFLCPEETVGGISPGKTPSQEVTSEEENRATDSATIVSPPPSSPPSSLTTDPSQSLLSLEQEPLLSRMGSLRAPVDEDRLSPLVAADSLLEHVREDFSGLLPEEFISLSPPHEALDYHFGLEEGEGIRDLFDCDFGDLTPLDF
Heat shock factor protein 1 (Homo sapiens), sequence (Q00613 whole entry, looked up): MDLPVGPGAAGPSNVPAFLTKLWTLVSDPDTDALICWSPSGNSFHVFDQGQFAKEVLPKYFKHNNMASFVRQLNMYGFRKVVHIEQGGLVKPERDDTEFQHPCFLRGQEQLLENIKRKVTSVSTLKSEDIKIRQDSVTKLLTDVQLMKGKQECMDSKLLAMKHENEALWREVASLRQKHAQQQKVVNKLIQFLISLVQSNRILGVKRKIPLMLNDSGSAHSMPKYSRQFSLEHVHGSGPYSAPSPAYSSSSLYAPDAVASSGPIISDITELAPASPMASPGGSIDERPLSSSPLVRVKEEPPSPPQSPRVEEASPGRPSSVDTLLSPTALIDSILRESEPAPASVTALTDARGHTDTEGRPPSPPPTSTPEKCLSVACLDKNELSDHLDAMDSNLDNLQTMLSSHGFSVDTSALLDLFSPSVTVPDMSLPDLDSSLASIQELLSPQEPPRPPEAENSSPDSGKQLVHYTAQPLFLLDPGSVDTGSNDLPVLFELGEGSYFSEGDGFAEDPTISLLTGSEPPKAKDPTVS
Hypoxia-inducible factor 1-alpha (Homo sapiens), sequence (Q16665 whole entry, looked up): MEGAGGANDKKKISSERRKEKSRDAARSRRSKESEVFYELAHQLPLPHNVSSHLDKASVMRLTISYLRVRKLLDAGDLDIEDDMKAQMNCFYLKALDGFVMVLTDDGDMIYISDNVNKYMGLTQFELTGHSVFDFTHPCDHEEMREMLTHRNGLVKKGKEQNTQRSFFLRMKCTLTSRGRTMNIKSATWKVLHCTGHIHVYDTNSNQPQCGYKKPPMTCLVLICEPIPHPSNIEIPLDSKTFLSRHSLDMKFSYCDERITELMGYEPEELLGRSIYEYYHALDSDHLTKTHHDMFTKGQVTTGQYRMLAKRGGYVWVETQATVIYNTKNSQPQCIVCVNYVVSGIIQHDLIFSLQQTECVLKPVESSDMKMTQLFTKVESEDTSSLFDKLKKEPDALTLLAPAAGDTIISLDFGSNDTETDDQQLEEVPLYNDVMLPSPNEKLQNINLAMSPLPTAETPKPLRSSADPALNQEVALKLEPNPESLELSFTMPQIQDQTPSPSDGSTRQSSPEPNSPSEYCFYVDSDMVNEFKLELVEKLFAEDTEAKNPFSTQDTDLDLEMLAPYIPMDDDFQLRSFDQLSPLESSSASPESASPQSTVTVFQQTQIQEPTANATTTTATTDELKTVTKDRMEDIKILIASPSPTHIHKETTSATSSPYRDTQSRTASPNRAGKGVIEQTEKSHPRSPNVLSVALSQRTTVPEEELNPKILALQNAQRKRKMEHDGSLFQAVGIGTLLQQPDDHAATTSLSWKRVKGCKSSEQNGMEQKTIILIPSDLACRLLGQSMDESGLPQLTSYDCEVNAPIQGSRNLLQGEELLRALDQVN
Bile acid receptor (Homo sapiens), sequence (Q96RI1 whole entry, looked up): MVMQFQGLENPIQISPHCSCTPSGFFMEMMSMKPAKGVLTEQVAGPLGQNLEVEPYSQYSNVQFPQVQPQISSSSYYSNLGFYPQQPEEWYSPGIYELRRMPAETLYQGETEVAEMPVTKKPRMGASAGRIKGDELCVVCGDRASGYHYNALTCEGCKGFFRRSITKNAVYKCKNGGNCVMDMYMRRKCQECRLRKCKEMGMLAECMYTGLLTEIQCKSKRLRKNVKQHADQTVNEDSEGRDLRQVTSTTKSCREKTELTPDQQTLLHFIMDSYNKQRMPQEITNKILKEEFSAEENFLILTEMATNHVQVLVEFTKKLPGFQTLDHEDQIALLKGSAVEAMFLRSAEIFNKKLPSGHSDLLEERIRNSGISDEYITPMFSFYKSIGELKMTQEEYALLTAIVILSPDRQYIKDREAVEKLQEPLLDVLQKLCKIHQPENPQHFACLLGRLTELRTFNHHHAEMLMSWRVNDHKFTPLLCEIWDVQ

In general, AC50 refers to the midpoint of the concentration-response curve, whichever way the signal moves. Consider `CC(C)NC(=O)N1CC(=O)N(c2cc(Cl)cc(Cl)c2)C1=O`, for which the call in test [1], in [2], in [3], in test [4], in test [6] and in test [7] was inactive. Moreover, the result in test [8], in [9], in test [10], in [11], in [12] and in [13] was inactive. The call in [14] and in test [15] was inactive. The AC50 in test [5] is 20.6 µM (active).
For the compound `COP(=O)(OC)O/C(C)=C/C(=O)N(C)C`, the call in test [1], in test [2], in test [3], in test [4], in test [6] and in test [7] was inactive. In addition, the call in test [8], in [9], in [10], in test [11], in test [12] and in test [13] was inactive. For the same compound, the result in test [14], in test [15] and in test [16] was inactive. Moreover, in [5], the AC50 was 23.5 µM (active).
In the case of `CCOP(=O)(OCC)Oc1nc(Cl)c(Cl)cc1Cl`, the outcome in test [1], in [2], in test [3], in test [4], in [6] and in [7] was inactive. The call in test [8], in [9], in [10], in test [11], in test [12] and in [13] was inactive. Also, the compound was called inactive in test [14], in test [15] and in test [16]. Moreover, in test [5], the AC50 was 39.1 µM (active).
Regarding `Cc1ccc(N=CN(C)C=Nc2ccc(C)cc2C)c(C)c1`, the result in test [1], in test [2], in [3], in [4], in test [5] and in [6] was inactive. Moreover, the compound was called inactive in test [7], in [8], in [9], in test [10], in [11] and in [12]. The compound was called inactive in test [13], in test [14], in test [15] and in test [16].
For the compound `Nc1c(Cl)c(Cl)nc(C(=O)O)c1Cl`, the compound was called inactive in [1], in test [2], in [3], in test [4], in [5] and in test [6]. The result in test [7], in [8], in test [9], in test [10], in test [11] and in test [12] was inactive. For the same compound, the outcome in test [13], in test [14] and in test [15] was inactive.
With `COC(=O)NC(=S)Nc1ccccc1NC(=S)NC(=O)OC`, the outcome in [1], in [2], in test [3], in [4], in [5] and in [6] was inactive. Besides, the outcome in test [7], in [8], in test [9], in test [10], in test [17] and in [11] was inactive. Besides, the outcome in test [12], in [13], in test [14], in [15], in [16] and in test [18] was inactive.
